Results published in PMC7862700, “An all-to-all approach to the identification of sequence-specific readers for epigenetic DNA modifications on cytosine”.

Legend:
Assay in all cases: DAPPL (digital affinity profiling via proximity ligation, sequencing); 10 mM Tris-HCl pH 7.5, 50 mM NaCl, 1 mM DTT, 4% glycerol, room temperature, 30 min; GST-TFs on glutathione beads, 16-mer random dsDNA library, 0.1% formaldehyde crosslink after washing; high values mean tight binding
Conditions in all cases: protein: recombinant; tags: N-terminal GST; dsDNA, one strand shown
ERF = target: T1, ERF (Homo sapiens, UniProt P50548 1-548)
T1 sequence: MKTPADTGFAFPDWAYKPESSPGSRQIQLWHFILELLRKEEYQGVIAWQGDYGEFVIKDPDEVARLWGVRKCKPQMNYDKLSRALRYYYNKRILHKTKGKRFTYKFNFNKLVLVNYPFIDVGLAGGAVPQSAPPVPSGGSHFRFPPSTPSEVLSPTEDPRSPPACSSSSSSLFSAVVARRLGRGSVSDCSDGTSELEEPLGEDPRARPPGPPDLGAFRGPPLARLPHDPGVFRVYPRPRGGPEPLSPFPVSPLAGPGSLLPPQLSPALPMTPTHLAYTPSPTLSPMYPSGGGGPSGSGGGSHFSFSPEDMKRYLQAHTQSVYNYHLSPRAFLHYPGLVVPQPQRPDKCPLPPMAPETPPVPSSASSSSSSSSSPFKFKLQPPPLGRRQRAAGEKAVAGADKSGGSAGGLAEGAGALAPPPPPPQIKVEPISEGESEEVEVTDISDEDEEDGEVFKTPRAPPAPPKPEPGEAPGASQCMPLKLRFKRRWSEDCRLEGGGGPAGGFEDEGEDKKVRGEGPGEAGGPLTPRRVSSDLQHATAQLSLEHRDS
Procedure, shortened: (§1)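 Human transcription factors carrying a GST fusion were produced in yeast, bound to glutathione beads, tagged with DNA barcodes and pooled together with a tag-only sample. Each pool was held with 200 nmole of a random double-stranded 16-mer DNA library in Tris/NaCl/DTT/glycerol buffer for 30 min at room temperature, then washed, crosslinked in 0.1% formaldehyde, proximity-ligated with BsaI/T4 ligase (1 h, 37 °C), PCR-amplified and sequenced on an Illumina NextSeq500. Binding signal is the read frequency of each hexamer for a given factor divided by its frequency in the tag-only sample.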

ETV3L = target: T2, ETV3L (Homo sapiens, UniProt Q6ZN32 1-361)
T2 sequence: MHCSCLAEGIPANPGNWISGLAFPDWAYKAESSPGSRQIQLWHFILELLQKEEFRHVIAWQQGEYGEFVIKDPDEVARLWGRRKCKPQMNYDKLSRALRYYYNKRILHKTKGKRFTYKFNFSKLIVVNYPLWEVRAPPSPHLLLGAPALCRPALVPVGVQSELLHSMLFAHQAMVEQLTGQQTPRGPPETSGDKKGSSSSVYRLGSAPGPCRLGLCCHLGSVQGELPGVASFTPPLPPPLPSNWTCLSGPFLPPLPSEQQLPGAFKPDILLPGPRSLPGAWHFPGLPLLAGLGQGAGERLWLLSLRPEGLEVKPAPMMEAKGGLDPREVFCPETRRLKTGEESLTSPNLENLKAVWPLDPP
Procedure, shortened: as §1

ETS2 = target: T3, ETS2 (Homo sapiens, UniProt P15036 1-469)
T3 sequence: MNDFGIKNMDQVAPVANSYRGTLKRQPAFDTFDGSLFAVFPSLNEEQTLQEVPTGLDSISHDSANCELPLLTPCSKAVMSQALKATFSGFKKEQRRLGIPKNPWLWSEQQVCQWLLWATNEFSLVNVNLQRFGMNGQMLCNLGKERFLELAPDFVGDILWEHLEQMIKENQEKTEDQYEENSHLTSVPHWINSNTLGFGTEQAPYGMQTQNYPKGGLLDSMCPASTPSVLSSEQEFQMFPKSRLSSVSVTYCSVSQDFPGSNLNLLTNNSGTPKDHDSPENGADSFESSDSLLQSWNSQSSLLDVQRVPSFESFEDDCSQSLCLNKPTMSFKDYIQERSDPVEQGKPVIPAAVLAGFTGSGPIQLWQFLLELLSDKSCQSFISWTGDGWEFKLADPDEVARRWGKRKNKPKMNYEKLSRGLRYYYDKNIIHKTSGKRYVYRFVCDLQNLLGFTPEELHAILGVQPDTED
Procedure, shortened: as §1

SPDEF = target: T4, SPDEF (Homo sapiens, UniProt O95238 1-335)
T4 sequence: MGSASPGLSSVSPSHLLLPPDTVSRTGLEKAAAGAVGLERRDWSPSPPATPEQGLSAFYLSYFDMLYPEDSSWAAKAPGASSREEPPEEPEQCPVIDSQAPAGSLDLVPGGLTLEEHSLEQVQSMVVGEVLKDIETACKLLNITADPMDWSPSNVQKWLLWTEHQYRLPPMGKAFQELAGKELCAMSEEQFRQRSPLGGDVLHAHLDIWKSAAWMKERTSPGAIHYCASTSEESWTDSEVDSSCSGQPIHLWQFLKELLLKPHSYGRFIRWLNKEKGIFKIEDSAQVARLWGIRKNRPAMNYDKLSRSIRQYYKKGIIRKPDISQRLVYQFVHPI
Procedure, shortened: as §1

ETV7 = target: T5, ETV7 (Homo sapiens, UniProt Q9Y603 1-341)
T5 sequence: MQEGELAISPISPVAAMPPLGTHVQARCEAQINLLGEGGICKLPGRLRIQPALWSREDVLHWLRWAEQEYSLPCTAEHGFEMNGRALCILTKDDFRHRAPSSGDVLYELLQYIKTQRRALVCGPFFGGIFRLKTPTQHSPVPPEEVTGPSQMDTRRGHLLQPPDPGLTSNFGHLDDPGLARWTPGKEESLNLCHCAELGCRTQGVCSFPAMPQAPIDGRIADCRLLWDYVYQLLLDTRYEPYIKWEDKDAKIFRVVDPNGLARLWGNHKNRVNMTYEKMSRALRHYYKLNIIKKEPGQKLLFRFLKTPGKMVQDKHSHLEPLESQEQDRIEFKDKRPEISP
Procedure, shortened: as §1

ELF5 = target: T6, ELF5 (Homo sapiens, UniProt Q9UKW6-2 1-255)
T6 sequence: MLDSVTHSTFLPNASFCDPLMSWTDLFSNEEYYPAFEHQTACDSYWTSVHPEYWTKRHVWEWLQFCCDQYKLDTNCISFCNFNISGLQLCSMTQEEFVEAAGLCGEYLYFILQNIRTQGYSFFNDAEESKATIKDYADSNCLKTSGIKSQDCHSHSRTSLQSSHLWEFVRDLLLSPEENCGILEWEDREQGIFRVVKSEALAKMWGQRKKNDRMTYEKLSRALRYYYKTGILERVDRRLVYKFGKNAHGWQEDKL
Procedure, shortened: as §1

ETV3 = target: T7, ETV3 (Homo sapiens, UniProt P41162-2 1-143)
T7 sequence: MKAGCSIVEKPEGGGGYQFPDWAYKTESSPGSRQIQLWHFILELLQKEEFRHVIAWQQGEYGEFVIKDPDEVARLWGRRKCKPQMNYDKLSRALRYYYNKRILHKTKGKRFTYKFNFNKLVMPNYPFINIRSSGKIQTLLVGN
Procedure, shortened: as §1

ETV6 = ETV6 (Homo sapiens, UniProt P41212 1-452)
Sequence of ETV6 (P41212 whole entry): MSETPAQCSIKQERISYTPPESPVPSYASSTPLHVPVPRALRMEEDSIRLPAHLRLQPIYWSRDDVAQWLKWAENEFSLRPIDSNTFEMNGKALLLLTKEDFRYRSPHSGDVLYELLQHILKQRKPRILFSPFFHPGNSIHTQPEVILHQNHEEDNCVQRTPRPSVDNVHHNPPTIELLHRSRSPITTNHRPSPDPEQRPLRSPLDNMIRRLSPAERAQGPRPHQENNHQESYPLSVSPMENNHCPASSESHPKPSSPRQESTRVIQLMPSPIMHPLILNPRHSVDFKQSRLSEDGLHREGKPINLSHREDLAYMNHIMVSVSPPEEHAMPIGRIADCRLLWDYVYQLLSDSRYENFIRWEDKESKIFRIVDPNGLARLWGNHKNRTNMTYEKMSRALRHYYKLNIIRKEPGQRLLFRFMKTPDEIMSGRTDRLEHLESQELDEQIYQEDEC
Procedure, shortened: as §1

| Sequence | binding signal (ERF) | binding signal (ETV3L) | binding signal (ETS2) | binding signal (SPDEF) | binding signal (ETV7) | binding signal (ELF5) | binding signal (ETV3) | binding signal (ETV6) |
| --- | --- | --- | --- | --- | --- | --- | --- | --- |
| CAACGA | 1.05 fold enrichment (6-mer frequency, TF over GST control) | 1.08 fold enrichment (6-mer frequency, TF over GST control) | 1.11 fold enrichment (6-mer frequency, TF over GST control) | 1.01 fold enrichment (6-mer frequency, TF over GST control) | 1.05 fold enrichment (6-mer frequency, TF over GST control) | 1.01 fold enrichment (6-mer frequency, TF over GST control) | 1.07 fold enrichment (6-mer frequency, TF over GST control) | 1.04 fold enrichment (6-mer frequency, TF over GST control) |
| GTTCCC | 1.31 fold enrichment (6-mer frequency, TF over GST control) | 1.22 fold enrichment (6-mer frequency, TF over GST control) | 1.28 fold enrichment (6-mer frequency, TF over GST control) | 1.29 fold enrichment (6-mer frequency, TF over GST control) | 1.3 fold enrichment (6-mer frequency, TF over GST control) | 1.48 fold enrichment (6-mer frequency, TF over GST control) | 1.31 fold enrichment (6-mer frequency, TF over GST control) | 1.28 fold enrichment (6-mer frequency, TF over GST control) |
| TGGCAC | 1.21 fold enrichment (6-mer frequency, TF over GST control) | 1.2 fold enrichment (6-mer frequency, TF over GST control) | 1.14 fold enrichment (6-mer frequency, TF over GST control) | 1.12 fold enrichment (6-mer frequency, TF over GST control) | 1.18 fold enrichment (6-mer frequency, TF over GST control) | 1.05 fold enrichment (6-mer frequency, TF over GST control) | 1.19 fold enrichment (6-mer frequency, TF over GST control) | 1.16 fold enrichment (6-mer frequency, TF over GST control) |
| ATACGG | 1.28 fold enrichment (6-mer frequency, TF over GST control) | 1.15 fold enrichment (6-mer frequency, TF over GST control) | 1.22 fold enrichment (6-mer frequency, TF over GST control) | 1.31 fold enrichment (6-mer frequency, TF over GST control) | 1 fold enrichment (6-mer frequency, TF over GST control) | 1.32 fold enrichment (6-mer frequency, TF over GST control) | 1.31 fold enrichment (6-mer frequency, TF over GST control) | 1.18 fold enrichment (6-mer frequency, TF over GST control) |
| TCTTTT | 1.46 fold enrichment (6-mer frequency, TF over GST control) | 1.54 fold enrichment (6-mer frequency, TF over GST control) | 1.47 fold enrichment (6-mer frequency, TF over GST control) | 1.4 fold enrichment (6-mer frequency, TF over GST control) | 1.56 fold enrichment (6-mer frequency, TF over GST control) | 1.43 fold enrichment (6-mer frequency, TF over GST control) | 1.5 fold enrichment (6-mer frequency, TF over GST control) | 1.41 fold enrichment (6-mer frequency, TF over GST control) |
| ATTAGG | 1.26 fold enrichment (6-mer frequency, TF over GST control) | 1.12 fold enrichment (6-mer frequency, TF over GST control) | 1.06 fold enrichment (6-mer frequency, TF over GST control) | 1.11 fold enrichment (6-mer frequency, TF over GST control) | 1.15 fold enrichment (6-mer frequency, TF over GST control) | 1.12 fold enrichment (6-mer frequency, TF over GST control) | 1.06 fold enrichment (6-mer frequency, TF over GST control) | 1.09 fold enrichment (6-mer frequency, TF over GST control) |
| CTGCCC | 1.16 fold enrichment (6-mer frequency, TF over GST control) | 1.22 fold enrichment (6-mer frequency, TF over GST control) | 1.21 fold enrichment (6-mer frequency, TF over GST control) | 1.23 fold enrichment (6-mer frequency, TF over GST control) | 1.15 fold enrichment (6-mer frequency, TF over GST control) | 1.19 fold enrichment (6-mer frequency, TF over GST control) | 1.37 fold enrichment (6-mer frequency, TF over GST control) | 1.16 fold enrichment (6-mer frequency, TF over GST control) |
